Experimental data taken from PubChem BioAssay (NCATS).
Records with an inconclusive call do not appear. The source made the active and inactive calls. Calls follow the shape of the full dose curve. Bridge positions count the residues as written; N and C are the ends. Square brackets hold non-standard residues; d marks the D form. Peptide text beside a SMILES is read from it. * marks the point of attachment. ξ: configuration not given here. Octanoyl(6-Me) = CCC(C)CCCCC(=O)*; ξThr(3R) = C[C@@H](O)C(N)C(=O)O; dDab = NCC[C@@H](N)C(=O)O; Dab = NCC[C@H](N)C(=O)O

Assay: Cytotoxicity counterscreen for inhibitors of SARS-CoV-2 cell entry (AID 1645845); also: nearly all actives have a fitted effect of over 50% in size
Conditions: cell viability (SARS-CoV-2 entry assay cells); series mostly up to 57.1 µM; activity change, negative = cytotoxicity: at the top concentration
Source text: Assay Provider: Wei Zheng, Ph.D.
National Center for Advancing Translational Sciences, National Institute of Health, Rockville, MD.
SARS-CoV-2 spike protein, within the viral envelope, mediates viral attachment and infection of host cells. The SARS-CoV-2 spike protein specifically binds to the host receptor ACE2 (Angiotensin-converting enzyme 2). This interaction promotes endocytosis of the viral particle, additional events lead to viral-host cell membrane fusion and release of the viral contents, allowing viral replication.
While SARS-CoV-2 requires BSL-3 facilities for live virus work, pseudo-typed partices (PP) that incorporate SARS-CoV-2 spike proteins without replication elements could facilitate studies on viral entry mechanisms in a BSL-2 setting. This PP cell entry assay could also enable screening of small molecule compound libraries in BSL-2 setting to identify inhibitors of SARS-CoV-2 cell entry. To eliminate false positive compounds, ATP content cytotoxicity assay was screened in the same cell line.
SEQUENCE No. (e.g., 1, 2, 3, etc.); […] (e.g., Cells, Incubation, Reagent, etc.); VALUE and DESCRIPTION.
1. Cells. Seed 1500 HEK293-ACE2 cells (Expi293F with stable expression of human ACE2) in 2 uL/well media (DMEM, 10% FBS, 1x L-glutamine, 1x Pen/Strep, 1 ug/ml puromycin) in white 1536-well assay plates (Greiner #782073).
2. Incubation. Incubate at 37 C with 5% CO2 overnight (~16 h).
3. Compounds. Dispense 23 nL/well compounds in DMSO via pin transfer.
4. Incubation. Incubate for 1 h at 37C 5% CO2.
5. Reagent. Dispense 2 uL/well of media (DMEM, 10% FBS, 1x L-glutamine, 1x Pen/Strep, 1 ug/ml puromycin).
6. Incubation. Incubate at for 48h at 37C 5% CO2
7. Reagent. Dispense 4 uL/well of ATPLite 1step luminescence assay reagent (PerkinElmer #6016739).
8. Incubation. Incubate for 15 min at room temperature.
9. Detection. Read luminescence signal (Viewlux plate reader, PerkinElmer). Data was normalized with wells containing cells as 100%, and wells without cells (media only control) as 0%.
% is scaled to controls: 0 for no effect and ±100 for the full control effect; potency is read from the fitted curve at half-maximal effect.

| Compound | activity change, negative = cytotoxicity | Potency | outcome |
| --- | --- | --- | --- |
| N#Cc1ccc(COC[C@H]2O[C@@H](n3c(NCc4ccc(Cl)c(Cl)c4)nc4c(N)ncnc43)[C@H](O)[C@@H]2O)cc1 | -16.9% (inactive) |  |  |
| C[C@@H](NCc1cc2ccccc2[nH]1)c1cccc2ccccc12 |  | 31.6 µM (active) |  |
| Cc1c(-c2ccnn2C)cc(C(=O)NCc2ccc(S(C)(=O)=O)cn2)c(=O)n1-c1cccc(C(F)(F)F)c1 | -15.7% (inactive) |  |  |
| COc1ccc(CN(C(=O)[C@@H](N)Cc2c(C)cc(C(N)=O)cc2C)[C@@H](C)c2ncc(-c3ccccc3)[nH]2)cc1C(=O)O |  |  | inactive |
| N[C@H](CO)C(=O)O |  |  | inactive |
| O=c1oc2cc(O)ccc2s1 |  |  | inactive |
| Oc1ccc(-c2nc(-c3ccc(F)cc3)c(-c3ccncc3)[nH]2)cc1 |  |  | inactive |
| NCC1CCC(C(=O)O)CC1 (stereo not given) |  | inactive |  |
| CN(C)CCC(c1ccc(Br)cc1)c1ccccn1 (stereo not given) | -2.78% (inactive) |  |  |
| Nc1nc(N)c2nc(CNc3ccc(C(=O)NC(CCC(=O)O)C(=O)O)cc3)cnc2n1 (stereo not given) | -0.0889% (inactive) |  |  |
| C[C@H](NC(=O)[C@@H](O)c1cc(F)cc(F)c1)C(=O)N[C@@H]1C(=O)N(C)c2ccccc2-c2ccccc21 | 1.74% (inactive) |  |  |
| C[C@@H](c1ncncc1F)[C@](O)(Cn1cncn1)c1ccc(F)cc1F | -0.395% (inactive) |  |  |
| CC[C@@]1(O)C[C@H](O[C@H]2C[C@H](N(C)C)[C@H](O[C@H]3C[C@H](O)[C@H](O[C@H]4CCC(=O)[C@H](C)O4)[C@H](C)O3)[C@H](C)O2)c2c(cc3c(c2O)C(=O)c2c(O)cccc2C3=O)[C@@H]1C(=O)OC |  |  | inactive |
| Cc1c(F)cc(C(=O)NC2CC2)cc1-c1ccc(C(=O)NCC(C)(C)C)cn1 |  |  | inactive |
| COC(=O)[C@H]1[C@@H](OC(=O)c2ccccc2)C[C@@H]2CC[C@H]1N2C |  |  | inactive [at 114 µM] |
| CN(C)CCCC1(c2ccc(F)cc2)OCc2cc(C#N)ccc21 (stereo not given) | -4.28% (inactive) |  |  |
| N=c1ccn2c(n1)O[C@H]1[C@@H](O)[C@@H](CO)O[C@H]12 | -6.5% (inactive) |  |  |
| CCC(C)CCCCC(=O)N[C@@H](CCN)C(=O)NC(C(=O)N[C@H](CCN)C(=O)N[C@@H]1CCNC(=O)C([C@@H](C)O)NC(=O)[C@@H](CCN)NC(=O)[C@@H](CCN)NC(=O)[C@@H](CC(C)C)NC(=O)[C@H](Cc2ccccc2)NC(=O)[C@H](CCN)NC1=O)[C@@H](C)O (stereo partly drawn) ({Octanoyl(6-Me)}-[Dab][ξThr(3R)][dDab][dDab][Dab]F[dL][dDab][dDab][ξThr(3R)]; lactam 4-C) | -2.89% (inactive) |  |  |
| COc1ccc(CCN(C)CCCC(C#N)(c2ccc(OC)c(OC)c2)C(C)C)cc1OC (stereo not given) |  | inactive |  |
| CCC(=O)NCC[C@@H]1CCc2ccc3c(c21)CCO3 |  | inactive |  |

| Compound | activity change, negative = cytotoxicity | Potency | outcome |
| --- | --- | --- | --- |
| C[C@H](NCc1ccc(OCc2cccc(F)c2)cc1)C(N)=O |  |  | inactive |
| C[C@H](Cc1ccc(O)c(O)c1)[C@@H](C)Cc1ccc(O)c(O)c1 | 0.977% (inactive) |  |  |
| COc1cc2c(cc1F)C(c1ccccc1Cl)=Nc1c(n[nH]c1C)N2 | -18.1% (inactive) |  |  |
| COC1=C(OC)C(=O)C(CC=C(C)CCC=C(C)CCC=C(C)CCC=C(C)CCC=C(C)CCC=C(C)CCC=C(C)CCC=C(C)CCC=C(C)CCC=C(C)C)=C(C)C1=O |  |  | inactive [at 5.25 µM] |
| Cc1ccc(/C=N/NC(=O)c2ccccc2Oc2ccccc2)o1 |  |  | inactive |
| O=S(=O)(O)c1ccc2cc(N=Nc3cc(S(=O)(=O)O)c4cccnc4c3O)ccc2c1 | -15.1% (inactive) |  |  |
| CN1C(=O)C[C@H](C(=O)N[C@@H](Cc2cnc[nH]2)C(=O)N2CCC[C@@H]2C(N)=O)NC1=O | 0.68% (inactive) |  |  |
| CCNC1(C(N)=O)CCN(c2ncnc3c2nc(-c2ccccc2Cl)n3-c2ccc(Cl)cc2)CC1 | -5.81% (inactive) |  |  |
| CCn1c(C(=O)N(C2CC2)C2CC2)cc2c3c(ncn3C)c(Nc3cc(C)n(C)n3)nc21 | -2.13% (inactive) |  |  |
| CC(C)C[C@H](NC(=O)CNC(=O)c1cc(Cl)ccc1Cl)B1OC(=O)CC(CC(=O)O)(C(=O)O)O1 (stereo not given in full) |  | 0.891 µM (active) |  |
| CCCNC(=O)Nc1ccc(Oc2ncnc3cc(OC)c(OC)cc23)cc1Cl |  |  | inactive |
| CC(C)(C)c1nc2c3cc[nH]c(=O)c3c3cc(F)ccc3c2[nH]1 |  |  | inactive |
| C[C@H]1COc2c(N3CCN(C)CC3)c(F)cc3c(=O)c(C(=O)O)cn1c23 |  | inactive |  |
| C[C@@H](NC(=O)c1ncnc(N)c1Cl)c1ncc(C(=O)Nc2cc(C(F)(F)F)c(Cl)cn2)s1 | -4.51% (inactive) |  |  |
| O=C1CCC[C@@H]2[C@H]3CCC[N+]4([O-])CCC[C@@H](CN12)[C@@H]34 (stereo not given in full) |  |  | inactive |
| CC1=C(C(=O)Nc2cc3cn[nH]c3cc2F)C(c2ccc(C(F)(F)F)cc2)CC(=O)N1 (stereo not given) | -5.81% (inactive) |  |  |
| COc1ccc(-c2cc(=O)c3c(O)cc(O)cc3o2)cc1O | -11% (inactive) |  |  |
| Cn1cc(C2=C(c3c4n(c5ccccc35)CCC(CN)C4)C(=O)NC2=O)c2ccccc21 (stereo not given) | -8.45% [at 11.3 µM] (inactive) |  |  |
| Nc1nccc(-c2ccc3noc(-c4ccc(Cl)cc4)c3c2)n1 | -28.7% (inactive) |  |  |
| O=[N+]([O-])c1cn2c(n1)OC[C@@H](OCc1ccc(OC(F)(F)F)cc1)C2 |  |  | inactive |
